According to the supplement of paper PMC8728848:
Many of the other results were omitted from the sample, so the strongest signals are more common in it than they were.

Legend:
Experiment in all cases: glycan array binding signal (z-score within array); higher = stronger binding
Conditions in all cases: glycan notation: IUPAC condensed, linker removed
[1] = target: Fuc(a1-2)Gal(b1-3)[Fuc(a1-4)]GlcNAc(b1-3)[Fuc(a1-3)[Gal(b1-4)]GlcNAc(b1-6)]Gal(b1-4)Glc
Summary of the method: (§1)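 Glycan array binding is given as a within-array Z-score, which can be read as non-binding when negative. The arrays, 3228 of them, came from the Consortium for Functional Glycomics database and were retained only where the protein sequence was available. Z-scores were averaged across arrays of the same protein sequence at different concentrations or buffers and across linkers.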

[2] = target: Fuc(a1-2)Gal(b1-4)Fuc(a1-3)]GlcNAc(b1-2)Man(a1-3)[Fuc(a1-2)Gal(b1-4)[Fuc(a1-3)]GlcNAc(b1-2)Man(a1-6)]Man(b1-4)GlcNAc(b1-4)GlcNAc
Summary of the method: as §1

[3] = target: Fuc(a1-2)Gal(b1-4)[Fuc(a1-3)]GlcNAc(b1-3)Gal(b1-4)[Fuc(a1-3)]GlcNAc
Summary of the method: as §1

Fuc(a1-2)Gal6S(b1-4)Glc = target: Fuc(a1-2)Gal6S(b1-4)Glc
Summary of the method: as §1

[4] = target: Fuc(a1-2)[Gal(a1-3)]Gal(b1-3)GlcNAc(b1-2)Man(a1-3)[Fuc(a1-2)[Gal(a1-3)]Gal(b1-3)GlcNAc(b1-2)Man(a1-6)]Man(b1-4)GlcNAc(b1-4)GlcNAc
Summary of the method: as §1

[5] = target: Fuc(a1-2)[Gal(a1-3)]Gal(b1-4)Glc
Summary of the method: as §1

[6] = target: Fuc(a1-2)[Gal(a1-3)]Gal(b1-4)GlcNAc(b1-2)Man(a1-3)[Fuc(a1-2)[Gal(a1-3)]Gal(b1-4)GlcNAc(b1-2)Man(a1-6)]Man(b1-4)GlcNAc(b1-4)GlcNAc
Summary of the method: as §1

[7] = target: Fuc(a1-2)[GalNAc(a1-3)]Gal(b1-4)[Fuc(a1-3)]GlcNAc
Summary of the method: as §1

[8] = target: Fuc(a1-3)[Gal(b1-4)]GlcNAc(b1-3)Gal(b1-3)[Fuc(a1-4)]GlcNAc
Summary of the method: as §1

[9] = target: Fuc(a1-3)[Gal(b1-4)]GlcNAc(b1-3)GalNAc
Summary of the method: as §1

[10] = target: Fuc(a1-3)[Gal(b1-4)]GlcNAc6S
Summary of the method: as §1

Fuc(a1-4)GlcNAc = target: Fuc(a1-4)GlcNAc
Summary of the method: as §1

Fuc(b1-3)GlcNAc = target: Fuc(b1-3)GlcNAc
Summary of the method: as §1

[11] = target: Gal(a1-4)Gal(b1-3)GlcNAc(b1-2)Man(a1-3)[Gal(a1-4)Gal(b1-3)GlcNAc(b1-2)Man(a1-6)]Man(b1-4)GlcNAc(b1-4)GlcNAc
Summary of the method: as §1

Gal(b1-2)Gal = target: Gal(b1-2)Gal
Summary of the method: as §1

[12] = target: Gal(b1-3)GalNAc(a1-3)[Fuc(a1-2)]Gal(b1-4)GlcNAc
Summary of the method: as §1

[13] = target: Gal(b1-3)GlcNAc(b1-3)Gal(b1-4)Glc
Summary of the method: as §1

[14] = target: Gal(b1-3)[Fuc(a1-4)]GlcNAc(b1-3)Gal(b1-3)[Fuc(a1-4)]GlcNAc
Summary of the method: as §1

[15] = target: Gal(b1-3)[Fuc(a1-4)]GlcNAc(b1-6)GalNAc
Summary of the method: as §1

[16] = target: Gal(b1-4)GlcNAc(b1-2)Man(a1-6)[Man(a1-3)]Man(b1-4)GlcNAc(b1-4)GlcNAc
Summary of the method: as §1

[17] = target: Gal(b1-4)GlcNAc(b1-3)Gal(b1-4)GlcNAc
Summary of the method: as §1

[18] = target: Gal(b1-4)GlcNAc(b1-3)Gal(b1-4)GlcNAc(b1-2)Man(a1-3)[Gal(b1-4)GlcNAc(b1-3)Gal(b1-4)GlcNAc(b1-2)Man(a1-6)]Man(b1-4)GlcNAc(b1-4)GlcNAc
Summary of the method: as §1

[19] = target: Gal(b1-4)GlcNAc(b1-3)Gal(b1-4)GlcNAc(b1-3)Gal(b1-4)GlcNAc(b1-3)Gal(b1-4)GlcNAc(b1-3)Gal(b1-4)GlcNAc(b1-2)[Gal(b1-4)GlcNAc(b1-3)Gal(b1-4)GlcNAc(b1-3)Gal(b1-4)GlcNAc(b1-3)Gal(b1-4)GlcNAc(b1-3)Gal(b1-4)GlcNAc(b1-6)]Man(a1-6)[Gal(b1-4)GlcNAc(b1-3)Gal(b1-4)GlcNAc(b1-3)Gal(b1-4)GlcNAc(b1-3)Gal(b1-4)GlcNAc(b1-3)Gal(b1-4)GlcNAc(b1-2)Man(a1-3)]Man(b1-4)GlcNAc(b1-4)[Fuc(a1-6)]GlcNAc
Summary of the method: as §1

[20] = target: Gal(b1-4)GlcNAc(b1-3)[GlcNAc(b1-6)]Gal(b1-4)GlcNAc
Summary of the method: as §1

[21] = target: Gal(b1-4)GlcNAc(b1-6)[Gal(b1-4)GlcNAc(b1-3)]GalNAc
Summary of the method: as §1

[22] = target: Gal3S(b1-3)[Fuc(a1-4)]GlcNAc
Summary of the method: as §1

GalNAc(a1-3)GalNAc = target: GalNAc(a1-3)GalNAc
Summary of the method: as §1

GalNAc(b1-3)GalNAc = target: GalNAc(b1-3)GalNAc
Summary of the method: as §1

GalNAc(b1-4)Gal(b1-4)Glc = target: GalNAc(b1-4)Gal(b1-4)Glc
Summary of the method: as §1

GalNAc(b1-4)GlcNAc = target: GalNAc(b1-4)GlcNAc
Summary of the method: as §1

[23] = target: GalNAc(b1-4)GlcNAc(b1-2)Man(a1-3)[GalNAc(b1-4)GlcNAc(b1-2)Man(a1-6)]Man(b1-4)GlcNAc(b1-4)GlcNAc
Summary of the method: as §1

[24] = target: GalNAc3S(b1-4)[Fuc(a1-3)]GlcNAc
Summary of the method: as §1

[25] = target: GlcNAc(b1-2)Man(a1-3)[GlcNAc(b1-2)Man(a1-6)]Man(b1-4)GlcNAc(b1-4)[Fuc(a1-6)]GlcNAc
Summary of the method: as §1

[26] = target: GlcNAc(b1-2)[GlcNAc(b1-6)]Man(a1-6)[GlcNAc(b1-2)Man(a1-3)]Man(b1-4)GlcNAc(b1-4)GlcNAc
Summary of the method: as §1

[27] = target: GlcNAc(b1-3)Gal(b1-4)GlcNAc(b1-2)[GlcNAc(b1-3)Gal(b1-4)GlcNAc(b1-6)]Man(a1-6)[GlcNAc(b1-3)Gal(b1-4)GlcNAc(b1-2)Man(a1-3)]Man(b1-4)GlcNAc(b1-4)GlcNAc
Summary of the method: as §1

[28] = target: Kdn(a2-3)Gal(b1-4)[Fuc(a1-3)]GlcNAc
Summary of the method: as §1

[29] = target: Neu5Ac(a2-3)Gal(b1-3)GlcNAc(b1-6)GalNAc
Summary of the method: as §1

[30] = target: Neu5Ac(a2-3)Gal(b1-4)GlcNAc(b1-2)[Neu5Ac(a2-3)Gal(b1-4)GlcNAc(b1-4)]Man(a1-3)[GlcNAc(b1-4)][Neu5Ac(a2-3)Gal(b1-4)GlcNAc(b1-2)[Neu5Ac(a2-3)Gal(b1-4)GlcNAc(b1-6)]Man(a1-6)]Man(b1-4)GlcNAc(b1-4)GlcNAc
Summary of the method: as §1

[31] = target: Neu5Ac(a2-3)Gal(b1-4)GlcNAc(b1-3)Gal(b1-4)[Fuc(a1-3)]GlcNAc
Summary of the method: as §1

[32] = target: Neu5Ac(a2-6)Gal(b1-4)GlcNAc(b1-2)Man(a1-6)[Gal(b1-4)GlcNAc(b1-2)Man(a1-3)]Man(b1-4)GlcNAc(b1-4)GlcNAc
Summary of the method: as §1

[33] = target: Neu5Ac(a2-6)Gal(b1-4)GlcNAc(b1-3)Gal(b1-4)GlcNAc(b1-3)GalNAc
Summary of the method: as §1

[34] = target: Neu5Ac(a2-6)GlcNAc(b1-4)GlcNAc(b1-4)GlcNAc
Summary of the method: as §1

[35] = target: Neu5Ac(a2-8)Neu5Ac(a2-8)Neu5Ac
Summary of the method: as §1

[36] = target: Neu5Ac9Ac(a2-3)Gal(b1-4)GlcNAc
Summary of the method: as §1

[37] = target: Neu5Gc(a2-8)Neu5Ac(a2-3)Gal(b1-4)GlcNAc
Summary of the method: as §1

[38] = target: Neu5Gc(a2-8)Neu5Gc(a2-3)Gal(b1-4)GlcNAc
Summary of the method: as §1

B1: XTP3-B-MRH2 (Homo sapiens), Q96DZ1 (protein)
chain: EFLSGSYCFRGGVGWWKYEFCYGKHVHQYHEDKDSGKTSVVVGTWNQEEHIEWAKKNTARAYHLQDDGTQTVRMVSHFYGNGDICDITDKPRQVTVKLKCKESDSPHAVTVYMLEPHSCQYILGVESPVICKILDTA
glycan array binding signal (z-score) [1]: 2.32 | glycan array binding signal (z-score) [2]: 2.2 | glycan array binding signal (z-score) [3]: -0.464 | glycan array binding signal (z-score) (Fuc(a1-2)Gal6S(b1-4)Glc): 0.258 | glycan array binding signal (z-score) [4]: 2.72 | glycan array binding signal (z-score) [5]: 1.19 | glycan array binding signal (z-score) [6]: 2.95 | glycan array binding signal (z-score) [7]: -0.177 | glycan array binding signal (z-score) [8]: -2.1 | glycan array binding signal (z-score) [9]: -0.079 | glycan array binding signal (z-score) [10]: -0.412 | glycan array binding signal (z-score) (Fuc(a1-4)GlcNAc): 2.2 | glycan array binding signal (z-score) (Fuc(b1-3)GlcNAc): -0.321 | glycan array binding signal (z-score) [11]: 0.355 | glycan array binding signal (z-score) (Gal(b1-2)Gal): -0.575 | glycan array binding signal (z-score) [12]: 0.353 | glycan array binding signal (z-score) [13]: 0.052 | glycan array binding signal (z-score) [14]: 3.38 | glycan array binding signal (z-score) [15]: -0.084 | glycan array binding signal (z-score) [16]: 2.47 | glycan array binding signal (z-score) [17]: 0.386 | glycan array binding signal (z-score) [18]: 3.21 | glycan array binding signal (z-score) [19]: -0.908 | glycan array binding signal (z-score) [20]: 0.199 | glycan array binding signal (z-score) [21]: 0.934 | glycan array binding signal (z-score) [22]: 0.892 | glycan array binding signal (z-score) (GalNAc(a1-3)GalNAc): 5.08 | glycan array binding signal (z-score) (GalNAc(b1-3)GalNAc): -1.03 | glycan array binding signal (z-score) (GalNAc(b1-4)Gal(b1-4)Glc): -0.842 | glycan array binding signal (z-score) (GalNAc(b1-4)GlcNAc): 2.09 | glycan array binding signal (z-score) [23]: -0.025 | glycan array binding signal (z-score) [24]: 0.236 | glycan array binding signal (z-score) [25]: -0.201 | glycan array binding signal (z-score) [26]: 1.7 | glycan array binding signal (z-score) [27]: 0.276 | glycan array binding signal (z-score) [28]: -0.353 | glycan array binding signal (z-score) [29]: 1.44 | glycan array binding signal (z-score) [30]: -1.25 | glycan array binding signal (z-score) [31]: -0.481 | glycan array binding signal (z-score) [32]: -0.687 | glycan array binding signal (z-score) [33]: -0.693 | glycan array binding signal (z-score) [34]: 0.385 | glycan array binding signal (z-score) [35]: 0.237 | glycan array binding signal (z-score) [36]: -0.6 | glycan array binding signal (z-score) [37]: 0.283 | glycan array binding signal (z-score) [38]: 2.85
